The source of these data is PubChem BioAssay (NCI).

This is part of a sample that, as a whole, favours compounds with a hit. Of some 83,000 tested, about 20% had one in any assay.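 Each cell line was grown in a 96-well plate and treated with one concentration of compound for 48 hours. Values below 10 were considered active.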 Values without a mark were called inactive. Activity calls are given as the source filed them.

In one assay the test system is M14 melanoma. Briefly: NCI-60 one-dose screen, 48 h (100 = growth as untreated, 0 = no growth, -100 = all killed). The conditions noted are these: 10 µM unless noted.
For the compound `NCCNc1nc2ccccc2c2c(=O)c3cc(F)cc(Cl)c3sc12`, the growth is -76.6% (active).

Take `C=C1C(=O)O[C@H]2[C@H]1CC/C(COC(=O)/C=C\C(=O)O)=C\CC[C@@]1(C)O[C@@H]21`: the growth was 110%.

`COc1ccccc1C(=O)/C=C/c1ccccc1`: the growth was 103%.

Take `Cn1cc([C@@H]2Nc3ccc4[nH]ncc4c3[C@H]3[C@H]4CCC(C4)[C@H]32)c(C(F)(F)F)n1`: the growth was 27.5%.

In the case of `N#Cc1c(N)nc2c(c1N)C(c1ccc(F)cc1)c1ccc(N)cc1O2` (stereo not drawn), the growth is 111%.

In the case of `O=C(CN1C=NC2C(N3CCOCC3)=NC=NC21)c1ccc(Br)cc1` (stereo not drawn), the growth was 107%.

Turning to `CCCCN1CCN(c2ccc3nc(-c4ccc5nc(-c6ccc(OCC)cc6)[nH]c5c4)[nH]c3c2)CC1`, the growth was 32.7%.

Take `CCN(CCO)CCNc1ccc(C)c2sc3cc(Cl)ccc3c(=O)c12`: the growth was -74.2% (active).

In the case of `Cc1nn(-c2nc3ccccc3[nH]2)c2c1C(c1ccc(OCC(N)=O)cc1)CC(=O)N2` (stereo not drawn), the growth was 80%.

Take `COC(=O)/C(CCC=C(C)C)=C1\[C@@H](OC(C)=O)C[C@@]2(C)[C@H]1C[C@@H](O)[C@H]1[C@@]3(C)CC[C@H](NCCO)[C@@H](C)[C@@H]3CC[C@@]12C`: the growth was 94.2%.

In the case of `CCCc1c(C)c2sc(=O)[nH]c2[nH]c1=O`, the growth is 108%.

Take `O=C(/C=C/c1ccc(Cl)cc1)c1ccc(Nc2nc(NCCO)nc(Nc3ccc(Cl)cc3)n2)cc1`: the growth was 64.1%.

As for `COc1cccc2c(=O)c3c(sc12)c(NCCCNCCO)nc1ccccc13`, the growth was 41.9%.

For the compound `CCCCc1ccc(NS(=O)(=O)c2cc3c4c(c2)CCN4C(=O)CC3)cc1`, the growth was -12.8% (active).

As for `O=C1/C(=C/c2ccc(O)cc2)COc2ccc(O)cc21`, the growth is 102%.

For the compound `Cc1cc(Nc2ccc(OCc3ccccc3)cc2)nc2cc(O)ccc12`, the growth is 40.4%.

Regarding `O=C(c1nc2ccccc2[nH]1)C1[C@@H](c2cccc(O)c2)C2CC3CCCCC3N2[C@@]12C(=O)Nc1cc(Cl)ccc12` (stereo partly drawn), the growth was 29.2%.

Consider `O=c1oc2ccc(Br)cc2c(=O)n1-c1ccc(Br)cc1F`, for which the growth was -12.4% (active).

As for `O=C(/C=C/c1ccc(C(F)(F)F)cc1)c1ccc(Nc2nc(NCCO)nc(N3CCOCC3)n2)cc1`, the growth is 37.5%.

With `C#CCn1cc(C=C2C(=O)N(C)C(=O)N(C)C2=O)c2cc(Cl)ccc21`, the growth was 108%.

Turning to `COc1ccc(/C=C2/SC(=O)N(CC(=O)N3CCN(c4cc5c(cc4F)c(=O)c(C(=O)O)cn5C4CC4)CC3)C2=O)cc1`, the growth was 103%.

Consider `CCOC(=O)C1=C(C)N=c2s/c(=C\c3ccccc3O)c(=O)n2C1c1ccc(OC)c2ccccc12` (stereo not drawn), for which the growth is -71.7% (active).

With `Nc1ccc(-c2ccc(-c3ccccc3N)c3[nH]c4ccccc4c23)cc1`, the growth is 6.58% (active).

As to `CCOC(=O)c1c2c(n3cccc(Cl)c13)C(=O)c1ncccc1C2=O`, the growth is 22.6%.

`O=C(Nc1ccc(C23CC4CC(CC(c5ccccc5)(C4)C2)C3)cc1)c1cccs1`: the growth is 71.1%.

As to `Cc1ccc2sc3c(NCCCNCCO)nc4ccccc4c3c(=O)c2c1`, the growth was -44.3% (active).

For the compound `COc1ccccc1N1CCN(C(CNS(=O)(=O)c2ccc(Cl)cc2)c2cccnc2)CC1` (stereo not drawn), the growth was 104%.

For `CCn1c(-c2nonc2Nc2ccc(OC)cc2)nc2ccccc21`, the growth is 104%.

Consider `O=C(Nc1ccc(N2CCNCC2)cn1)c1[nH]ncc1Nc1ncnc2sc3c(c12)CCC3`, for which the growth was -60.7% (active).

In the case of `O=C(/C=C/c1cccc(Cl)c1)OCc1ccc2cc1OCC#C/C=C\C#CCO2`, the growth was 103%.

On to `C[n+]1c2ccccc2nc2ccc(NCCO)cc21`, for which the growth was 92.8%.

Take `Nc1nc2c(ncn2[C@@H]2O[C@H](CS)[C@@H](O)[C@H]2O)c(=O)[nH]1`: the growth is 102%.

In the case of `Cn1c(C(=O)c2cccc3ccccc23)nc2ccccc21`, the growth was -45.9% (active).

`CC/C(=C(\CC)c1ccc(OCC[N+](C)(C)C)cc1)c1ccc(OC)cc1`: the growth is 58.1%.

Consider `O=C(Nc1ccc(F)cc1F)c1cc(I)ccc1O`, for which the growth was 16.7%.

`CC(C)Cn1c2c(c(=S)[nH]c1=O)CCC2`: the growth is 105%.

For the compound `CNCCNc1nc2ccccc2c2c(=O)c3cccc(C)c3sc12`, the growth is -40.9% (active).

Take `COC(=O)c1c2c(c(C)[n+]([O-])c1C)C(=O)C(NCc1ccc(F)c(F)c1)=CC2=O`: the growth is 4.33% (active).

On to `O=C(Cn1cc(COc2ncnc3c2cnn3-c2ccccc2)nn1)Nc1ccccn1`, for which the growth was 97.4%.

The next assay concerns HCT-15 colon. Described as above. The conditions noted are these: 10 µM unless noted.
For `NCCNc1nc2ccccc2c2c(=O)c3cc(F)cc(Cl)c3sc12`, the growth was -83.4% (active).

In the case of `C=C1C(=O)O[C@H]2[C@H]1CC/C(COC(=O)/C=C\C(=O)O)=C\CC[C@@]1(C)O[C@@H]21`, the growth is 105%.

Take `COc1ccccc1C(=O)/C=C/c1ccccc1`: the growth was 53.3%.

As for `Cn1cc([C@@H]2Nc3ccc4[nH]ncc4c3[C@H]3[C@H]4CCC(C4)[C@H]32)c(C(F)(F)F)n1`, the growth is 30.8%.

Take `N#Cc1c(N)nc2c(c1N)C(c1ccc(F)cc1)c1ccc(N)cc1O2` (stereo not drawn): the growth is 100%.

With `O=C(CN1C=NC2C(N3CCOCC3)=NC=NC21)c1ccc(Br)cc1` (stereo not drawn), the growth is 101%.

In the case of `CCCCN1CCN(c2ccc3nc(-c4ccc5nc(-c6ccc(OCC)cc6)[nH]c5c4)[nH]c3c2)CC1`, the growth is 16.6%.

`CCN(CCO)CCNc1ccc(C)c2sc3cc(Cl)ccc3c(=O)c12`: the growth was -44.9% (active).

Regarding `Cc1nn(-c2nc3ccccc3[nH]2)c2c1C(c1ccc(OCC(N)=O)cc1)CC(=O)N2` (stereo not drawn), the growth is 98%.

`COC(=O)/C(CCC=C(C)C)=C1\[C@@H](OC(C)=O)C[C@@]2(C)[C@H]1C[C@@H](O)[C@H]1[C@@]3(C)CC[C@H](NCCO)[C@@H](C)[C@@H]3CC[C@@]12C`: the growth was 103%.

For `CCCc1c(C)c2sc(=O)[nH]c2[nH]c1=O`, the growth was 103%.

For the compound `O=C(/C=C/c1ccc(Cl)cc1)c1ccc(Nc2nc(NCCO)nc(Nc3ccc(Cl)cc3)n2)cc1`, the growth was 25.9%.

With `COc1cccc2c(=O)c3c(sc12)c(NCCCNCCO)nc1ccccc13`, the growth is 25.6%.

Turning to `CCCCc1ccc(NS(=O)(=O)c2cc3c4c(c2)CCN4C(=O)CC3)cc1`, the growth was 32.6%.

In the case of `O=C1/C(=C/c2ccc(O)cc2)COc2ccc(O)cc21`, the growth was 75.9%.

As to `Cc1cc(Nc2ccc(OCc3ccccc3)cc2)nc2cc(O)ccc12`, the growth is 16.9%.

For `O=C(c1nc2ccccc2[nH]1)C1[C@@H](c2cccc(O)c2)C2CC3CCCCC3N2[C@@]12C(=O)Nc1cc(Cl)ccc12` (stereo partly drawn), the growth is 40.7%.

Take `O=c1oc2ccc(Br)cc2c(=O)n1-c1ccc(Br)cc1F`: the growth is 2.53% (active).

For `O=C(/C=C/c1ccc(C(F)(F)F)cc1)c1ccc(Nc2nc(NCCO)nc(N3CCOCC3)n2)cc1`, the growth was 7.59% (active).

Consider `C#CCn1cc(C=C2C(=O)N(C)C(=O)N(C)C2=O)c2cc(Cl)ccc21`, for which the growth is 111%.

Consider `COc1ccc(/C=C2/SC(=O)N(CC(=O)N3CCN(c4cc5c(cc4F)c(=O)c(C(=O)O)cn5C4CC4)CC3)C2=O)cc1`, for which the growth is 109%.

As for `CCOC(=O)C1=C(C)N=c2s/c(=C\c3ccccc3O)c(=O)n2C1c1ccc(OC)c2ccccc12` (stereo not drawn), the growth was 1.84% (active).

With `Nc1ccc(-c2ccc(-c3ccccc3N)c3[nH]c4ccccc4c23)cc1`, the growth was 19.5%.

In the case of `CCOC(=O)c1c2c(n3cccc(Cl)c13)C(=O)c1ncccc1C2=O`, the growth is 25.6%.

For the compound `O=C(Nc1ccc(C23CC4CC(CC(c5ccccc5)(C4)C2)C3)cc1)c1cccs1`, the growth is 60.2%.

On to `Cc1ccc2sc3c(NCCCNCCO)nc4ccccc4c3c(=O)c2c1`, for which the growth is -8.68% (active).

Consider `COc1ccccc1N1CCN(C(CNS(=O)(=O)c2ccc(Cl)cc2)c2cccnc2)CC1` (stereo not drawn), for which the growth is 49%.

As to `CCn1c(-c2nonc2Nc2ccc(OC)cc2)nc2ccccc21`, the growth was 97.7%.

Turning to `O=C(Nc1ccc(N2CCNCC2)cn1)c1[nH]ncc1Nc1ncnc2sc3c(c12)CCC3`, the growth is -85.6% (active).

Consider `O=C(/C=C/c1cccc(Cl)c1)OCc1ccc2cc1OCC#C/C=C\C#CCO2`, for which the growth is 102%.

On to `C[n+]1c2ccccc2nc2ccc(NCCO)cc21`, for which the growth is 93.8%.

With `Nc1nc2c(ncn2[C@@H]2O[C@H](CS)[C@@H](O)[C@H]2O)c(=O)[nH]1`, the growth is 101%.

Take `Cn1c(C(=O)c2cccc3ccccc23)nc2ccccc21`: the growth is 29.4%.

On to `CC/C(=C(\CC)c1ccc(OCC[N+](C)(C)C)cc1)c1ccc(OC)cc1`, for which the growth is 97.6%.

Consider `O=C(Nc1ccc(F)cc1F)c1cc(I)ccc1O`, for which the growth was 15.9%.

Take `CC(C)Cn1c2c(c(=S)[nH]c1=O)CCC2`: the growth was 105%.

In the case of `CNCCNc1nc2ccccc2c2c(=O)c3cccc(C)c3sc12`, the growth was -21.3% (active).

Take `COC(=O)c1c2c(c(C)[n+]([O-])c1C)C(=O)C(NCc1ccc(F)c(F)c1)=CC2=O`: the growth was 6.07% (active).

With `O=C(Cn1cc(COc2ncnc3c2cnn3-c2ccccc2)nn1)Nc1ccccn1`, the growth is 101%.
